This is part of a sample that, as a whole, favours compounds with a hit. Of some 83,000 tested, about 20% had one in any assay.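 Activity criterion: percent growth below 10, measured after cells in 96-well plates were exposed to a single compound concentration for 48 hours.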 A number with no mark means an inactive call. The source made the active and inactive calls.

What all share (test): NCI-60 one-dose screen, 48 h (100 = growth as untreated, 0 = no growth, -100 = all killed)
Common to all, as to conditions: 10 µM unless noted

Assay [1] relates to NCI-H23 lung.
For assay [2], the system named is NCI-H322M lung.
The test system of assay [3] is HOP-62 NSCLC.
In assay [4] the test system is NCI-H460 lung.
Assay [5] deals with HOP-92 NSCLC.
Assay [6] has as its system NCI-H522 lung.
Assay [7] deals with A549/ATCC NSCLC.
Assay [8] relates to COLO 205 colon.
Assay [9] deals with DU-145 prostate.
Assay [10] has as its system K-562 leukemia.
The test system of assay [11] is MALME-3M melanoma.
In assay [12] the test system is MDA-MB-231 breast.
Assay [13] concerns SF-268 CNS.
Assay [14] deals with SF-295 CNS.
Assay [15] deals with SF-539 CNS.
For assay [16], the system named is UACC-257 melanoma.
In assay [17] the test system is M14 melanoma.
Assay [18] has as its system 786-0 renal.
Assay [19] concerns RXF 393 renal.

With `O=C1OC(c2ccc(-c3ccccc3)cc2)=C/C1=C/C=C/c1ccccc1`, the growth was 100% in assay [1]; 92.5% in assay [2]; 97.1% in assay [3]; 103% in assay [4]; 68.7% in assay [5]; 95.1% in assay [6]. The growth in [7] was 9.59% (active); in assay [8] it was 120%; in assay [9], 111%; in assay [10], 96%; in assay [11], 104%; in assay [12], 105%. Besides, the growth in assay [13] was 90.5%; in [14], 65.6%; in [15], 105%; in assay [16], -13.8% (active); in assay [17], 112%.

Turning to `Cc1cn(-c2cc(C(=O)Nc3cccc(-n4ccc5c(NC(=O)c6ccccc6)nccc54)c3)cc(C(F)(F)F)c2)cn1`, the growth was 22.5% in [1]; 32.9% in assay [2]; 31.5% in assay [3]; -13.3% (active) in assay [4]; -6.29% (active) in assay [5]; -7.45% (active) in [6]. Also, the growth was -19% (active) in assay [7]; -70.6% (active) in assay [18]; -20.1% (active) in assay [8]; -9.55% (active) in assay [9]; 4.74% (active) in [10]; 25.2% in [11]. Besides, the growth in assay [12] is 4% (active); in assay [19] it was -89.8% (active); in assay [13], 12%; in assay [14], -12.3% (active); in assay [15], -12.1% (active); in [16], 40.6%. In addition, in assay [17], the growth is 11.9%.

Take `CCc1c2cc(Cl)ccc2n2cc(Cc3ccccc3)[nH]c(=O)c12`: the growth is 94.3% in assay [1]; 83.7% in [2]; 103% in assay [3]; 90.9% in assay [4]; 96% in assay [5]; 104% in assay [6]. Further, the growth in [7] was 106%; in assay [18] it was 109%; in assay [8] it was 97.5%; in [9], 104%; in assay [11] it was 85.3%; in assay [12], 97.4%. The growth in assay [19] was 116%; in [13] it was 95.4%; in assay [14] it was 98.1%; in [15] it was 103%; in [16], 104%; in assay [17], 99.9%.

For the molecule `O=C(Nc1ccc(-n2cc(-c3ccncc3)c(-c3ccc(O)c(Cl)c3)n2)cc1)c1cc(Cl)cc(Cl)c1`, the growth in assay [1] was 59.2%; in [2], 50.1%; in assay [3], 45.5%; in assay [4], 22.3%; in assay [5], 42%; in assay [6] it was 22%. In addition, the growth in [7] was 35.9%; in [18], -42.1% (active); in [8], 91.1%; in assay [9], 38.9%; in assay [10], 11.5%; in [11], 34%. Moreover, the growth in assay [12] is -54.1% (active); in assay [19] it was -80.2% (active); in assay [13], 49.4%; in [14], -11.1% (active); in [15], 12.8%; in assay [16] it was 66.9%. Further, the growth in assay [17] is -40.4% (active).

As for `COc1ccc2c(c1)OC(N)=C(C#N)C2c1ccc(F)c(F)c1` (stereo unspecified), the growth in [1] was 48.2%; in [2] it was 51.4%; in [3], 44.9%; in assay [4] it was 14.4%; in [5], 76.3%; in [6] it was -12.6% (active). The growth in [7] is 37.1%; in assay [18], 41.4%; in assay [8], 10.3%; in assay [9] it was 30.4%; in [10] it was 9.04% (active); in [11] it was 78.4%. The growth in assay [12] is 44.5%; in [19], -9.6% (active); in assay [13], 56.7%; in [14] it was 23.1%; in assay [15], 14.6%; in assay [16] it was 73%. In assay [17], the growth is 18.8%.

As for `COCCNC(C(=O)c1ccccc1)c1ccccc1` (stereo unspecified), the growth in [1] was 103%; in assay [2], 100%; in assay [3], 100%; in [5], 85.7%; in assay [6], 107%; in assay [7] it was 99.8%. Further, the growth is 92.5% in assay [18]; 117% in [8]; 107% in assay [9]; 103% in assay [10]; 102% in [11]; 102% in assay [12]. Further, the growth in assay [19] was 101%; in assay [13], 94.3%; in assay [14], 98%; in assay [15] it was 99.7%; in assay [16] it was 97.6%.

Consider `Oc1ccc(Cl)cc1Sc1cc(Cl)ccc1O`, for which the growth in assay [1] is 93.3%; in assay [2] it was 115%; in assay [3], 98.4%; in [4] it was 107%; in [5] it was 63.6%; in [6], 81.6%. Moreover, the growth in assay [7] was 95.5%; in assay [18] it was 110%; in assay [8], 105%; in assay [9], 98.9%; in assay [10] it was 93.3%; in [11], 86.2%. Besides, the growth in assay [12] is 96.4%; in assay [19], 62%; in assay [13], 87.8%; in assay [14], 108%; in assay [15] it was 97.6%; in [16], 94.7%. Moreover, in assay [17], the growth was 95.8%.

For the molecule `O=C(Nc1ccc(-n2cc(-c3ccncc3)c(-c3ccc(O)c(Cl)c3)n2)cc1)c1ccc(Cl)c(C(F)(F)F)c1`, the growth is 29.9% in assay [1]; 54.6% in assay [2]; 33.6% in assay [3]; 8.06% (active) in assay [4]; -3.55% (active) in assay [5]; 24.3% in [6]. The growth was 28.4% in assay [7]; -30.9% (active) in [18]; 57.8% in assay [8]; 35.3% in assay [9]; 5.88% (active) in [10]; 25% in [11]. In addition, the growth in [12] was -29.1% (active); in [19], -81.6% (active); in [13], 38%; in assay [14] it was -2.61% (active); in [15], 2.46% (active); in assay [16] it was 60.9%. Also, the growth in [17] is -16.2% (active).

Take `Cn1c2ccccc2c2ssc(=S)c21`: the growth in [1] is 92.4%; in assay [2], 89.9%; in [3] it was 110%; in [4] it was 106%; in assay [5] it was 88.6%; in assay [6], 85.7%. Further, the growth in assay [7] was 99.7%; in assay [18], 98.5%; in assay [8], 116%; in assay [9] it was 116%; in [10] it was 82.9%; in assay [11], 81.9%. Further, the growth was 99.9% in assay [12]; 108% in assay [19]; 103% in assay [13]; 97.3% in assay [14]; 97.5% in assay [15]; 98.8% in [16]. In addition, the growth in [17] was 89.3%.
